Compound activity from PubChem BioAssay.
Rows were chosen to be rich in hits. Some 3.7% of all compounds tested hit in one or more screens of this group.
Ecoli rRNA inh: selective bacterial rRNA inhibition in E. coli. GFP signal change (wild-type ribosome), % (concentration not given with the values). AID 720706. E. coli WT GFP vs humanized-ribosome RFP mutants, fluorescence, 24 h; active compounds read low; DMSO median 0, no signal -100. hit rate 1.6% among 350,000;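 active = significant combined selectivity score with lowered wild-type GFP, culture density cut under 30%, mutant RFP and density less affected; inactive = any of these conditions unmet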
MITF act: MITF TRPM1 promoter activation in melanoma cells | hit rate 0.75% among 300,000 | SK-MEL-5 TRPM1-promoter luciferase, 24 h; % of positive control, neutral wells = 0 | activation, % at 12.5 µM | AID 588334;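 active = mean activation of at least 80% with every replicate also reaching 80%; inconclusive = mean reaches 80% but some replicate falls short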;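 note: 0% = neutral control wells and 100% = parthenolide positive control wells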
Wnt act: Wnt/beta-catenin pathway activation | hit rate 1.2% among 300,000 | activation, % at 9.35 µM | Wnt/beta-catenin reporter cell assay, activator, plate reader; in the data active = activation above about 30%, passing the limit was not always enough; inconclusive = no clear call, values can overlap the other calls;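 note: 0% = neutral control wells and 100% = positive control wells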
esBAF inh: blocks esBAF chromatin remodeling in mouse ES cells; Bmi1-luciferase knock-in reporter, 24 h; 100% = twice the neutral-well signal; reporter increase, % at 12.5 µM; hit rate 2% among 350,000; in the data active = activation above about 40%; inconclusive = no clear call, values can overlap the other calls;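 note: 0% = median of the plate's neutral control wells and 100% = double that signal; a rise in the Bmi1 reporter signal indicates esBAF inhibition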
MLL AF4-AF9 inh: inhibitors of human MLL-AF4/AF9 interaction; AlphaScreen, biotin-AF4 peptide binding to FLAG-AF9; hit rate 0.47% among 350,000; P42568; AID 651704; inhibition, % at 10 µM;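 active = every replicate reaching a set inhibition limit, whatever the replicate mean, cut at about 25% in these data; inconclusive = mean inhibition reaches that limit but some replicates miss it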;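 note: 0% = plate neutral control median and 100% = total signal loss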
Target sequence (P42568 whole entry, looked up): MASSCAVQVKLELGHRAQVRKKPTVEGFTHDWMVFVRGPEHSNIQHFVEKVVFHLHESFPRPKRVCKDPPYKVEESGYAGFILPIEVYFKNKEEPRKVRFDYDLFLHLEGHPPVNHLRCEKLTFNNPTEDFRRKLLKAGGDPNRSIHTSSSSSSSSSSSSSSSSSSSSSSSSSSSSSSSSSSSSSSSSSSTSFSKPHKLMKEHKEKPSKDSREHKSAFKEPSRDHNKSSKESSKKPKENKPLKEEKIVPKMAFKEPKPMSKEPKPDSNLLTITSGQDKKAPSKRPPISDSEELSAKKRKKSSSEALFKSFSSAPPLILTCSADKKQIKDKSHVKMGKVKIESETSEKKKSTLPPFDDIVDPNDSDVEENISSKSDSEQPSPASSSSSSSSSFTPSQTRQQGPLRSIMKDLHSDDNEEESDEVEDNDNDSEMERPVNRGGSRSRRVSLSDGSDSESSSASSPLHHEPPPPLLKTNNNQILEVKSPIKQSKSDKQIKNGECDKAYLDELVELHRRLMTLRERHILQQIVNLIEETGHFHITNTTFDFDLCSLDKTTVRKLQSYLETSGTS
esBAF Ring1 qPCR: confirmation of esBAF inhibitors: Ring1 de-repression in mouse ESCs | shares compounds with esBAF inh | mouse ESC E14, Ring1 mRNA RT-qPCR fold change | fold change at 33 µM | 550 tested, under 10 active | AID 743176;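 active = Ring1 gene expression raised more than 2-fold over untreated cells in both replicates at either tested dose; inconclusive = only one replicate above 2-fold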;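 note: Ring1 transcript normalised to actin housekeeping signal by TaqMan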
esBAF Fgf4 qPCR: confirmation of esBAF inhibitors: Fgf4 repression in mouse ESCs; mouse ESC E14, Fgf4 mRNA qPCR fold change; active compounds read low; shares compounds with esBAF inh; Fgf4 expression fold change at 33 µM; hit rate 4% among 550;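 active = Fgf4 expression under 0.8 fold of control in both repeat measurements at one or both tested doses; inconclusive = under 0.8 fold in just a single repeat measurement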;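 note: Fgf4 transcript normalised to actin in duplex TaqMan qPCR; cells exposed to compound for 24 h before lysis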
esBAF Bmi1 qPCR: de-represses Bmi1 in mouse ESCs, confirming esBAF inhibition; AID 743180; shares compounds with esBAF inh; mouse ESE14 ES cells, Bmi1 mRNA qPCR fold; active compounds read high; fold change at 33 µM; 550 tested, under 10 active;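 active = Bmi1 expression fold change above 6 at either tested concentration, seen in replicate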;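 note: higher fold means more Bmi1 de-repression and stronger esBAF inhibition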
A549 tox SP: cytotoxicity in A549 cells; shares compounds with esBAF inh; plate reader; cell viability change % (negative = cytotoxic), % at 25 µM, hits read low; 550 tested, under 10 active; AID 743188; call rule not given here
HepG2 cytotox SP: kills or reduces viability of HepG2 cells; HepG2 cytotoxicity, plate reader; active compounds read low; shares compounds with esBAF inh; hit rate 4% among 550; activity change, negative = inhibition, % at 25 µM; in the data active = activity change below about -50%
HEK293 cytotox SP: cytotoxicity in HEK293 cells. shares compounds with esBAF inh. plate reader. activity change, negative = inhibition, % at 25 µM, hits read low. hit rate 3% among 550. AID 743190; in the data active = activity change below about -38%, passing the limit was not always enough
* hit, by the source's call.

For O=C(Nc1ccc(N2CCCC2=O)cc1)c1cccc(F)c1 the results were Ecoli rRNA inh 4, MITF act 58, Wnt act 27 and MLL AF4-AF9 inh -55.
`CC(C)C(=O)Nc1ccc2c(c1)C(=O)N(C)[C@H]1CC[C@@H](CC(=O)O)O[C@@H]1CO2` gave Ecoli rRNA inh 0, esBAF inh -3 and MLL AF4-AF9 inh -2.
`COC(=O)C(Cc1ccc(OC(=O)c2ccc(Cl)cc2)cc1)N1Cc2ccccc2C1=O` (stereo not given) gave MITF act 28, Wnt act -1, esBAF inh 72*, esBAF Ring1 qPCR 1.2, esBAF Fgf4 qPCR 0.84, esBAF Bmi1 qPCR 1.2, A549 tox SP 3, HepG2 cytotox SP -30 and HEK293 cytotox SP -5.
For CC(C)c1ccc(CNNC(=O)c2ccccc2)cc1 the results were Ecoli rRNA inh -12, MITF act 70, Wnt act 26, esBAF inh 70*, MLL AF4-AF9 inh 1, esBAF Ring1 qPCR 0.92, esBAF Fgf4 qPCR 0.89, esBAF Bmi1 qPCR 2.6, A549 tox SP -6, HepG2 cytotox SP 6 and HEK293 cytotox SP -5.
Screening N/C(=N\OC(=O)c1ccc([N+](=O)[O-])cc1)c1ccc(Br)cc1 returned Ecoli rRNA inh 10, Wnt act 16, esBAF inh 34 and MLL AF4-AF9 inh -5.
`NS(=O)(=O)c1ccc(NC(=O)COC(=O)CSc2n[nH]c(-c3ccccc3)n2)cc1` gave MITF act -1 and esBAF inh 2.
COc1ccc(NC(=O)N(C)C[C@H]2Oc3c(NS(=O)(=O)c4ccc(C)cc4)cccc3C(=O)N([C@@H](C)CO)C[C@@H]2C)cc1 was read as Ecoli rRNA inh -3, esBAF inh 1 and MLL AF4-AF9 inh -1.
CCCN(C)C[C@@H]1Oc2cc(C#Cc3ccccc3OC)ccc2S(=O)(=O)N([C@@H](C)CO)C[C@@H]1C was read as Ecoli rRNA inh 4, esBAF inh -6 and MLL AF4-AF9 inh 4.
`Cc1cccc(Nc2nc(-c3sc(C)nc3C)cs2)c1` gave Ecoli rRNA inh -4, Wnt act 8, esBAF inh 69*, MLL AF4-AF9 inh 2, esBAF Ring1 qPCR 1.2, esBAF Fgf4 qPCR 0.95, esBAF Bmi1 qPCR 1.7, A549 tox SP -1, HepG2 cytotox SP -16 and HEK293 cytotox SP -23.
Screening CCn1cnc2cc(NCc3ccccc3Cl)ccc21 returned Ecoli rRNA inh -10, MITF act 87*, Wnt act 12, esBAF inh 77*, MLL AF4-AF9 inh 4, esBAF Ring1 qPCR 1, esBAF Fgf4 qPCR 1, esBAF Bmi1 qPCR 1.3, A549 tox SP 2, HepG2 cytotox SP 2 and HEK293 cytotox SP 11.
COc1ccc(-c2cc3ccccc3cn2)cc1 was read as Ecoli rRNA inh 0, MITF act 18, Wnt act 27, esBAF inh -24 and MLL AF4-AF9 inh -4.
For Cc1cc(Nc2ccccc2)n(-c2ccc(C(=O)O)cc2)n1 the results were Ecoli rRNA inh -8, MITF act 5, Wnt act 0 and MLL AF4-AF9 inh -2.
`O=C(Nc1ccc2c(c1)OCCO2)N1CCN(c2ccccc2)CC1` gave Wnt act 18 and esBAF inh 20.
`CCCC(=O)Nc1ccc2c(c1)C(=O)N(C)[C@@H]1CC[C@@H](CC(=O)NCc3cccc(F)c3)O[C@H]1CO2` gave Ecoli rRNA inh -1 and esBAF inh -3.
`CC(C)(C)Nc1nc(Cl)nc(Nc2ccccc2)n1` gave Ecoli rRNA inh 4, Wnt act 9, esBAF inh 59*, MLL AF4-AF9 inh -6, esBAF Ring1 qPCR 1.3, esBAF Fgf4 qPCR inconclusive, esBAF Bmi1 qPCR 1.6, A549 tox SP -10, HepG2 cytotox SP 1 and HEK293 cytotox SP -14.
Screening CCCCN1C(=O)C(=O)NC[C@H]1Cc1cccc2ccccc12 returned Wnt act 1 and MLL AF4-AF9 inh 2.
`Cc1ccc(NC(=O)C2CC3CCC2C3)c(Br)c1` (stereo not given) gave Ecoli rRNA inh -3, MITF act 52, Wnt act 7, esBAF inh 73*, MLL AF4-AF9 inh -4, esBAF Ring1 qPCR 1, esBAF Fgf4 qPCR 1, esBAF Bmi1 qPCR 2, A549 tox SP -10, HepG2 cytotox SP -18 and HEK293 cytotox SP -11.
For O=C(c1ccncc1)N(c1ccc(N2CCOCC2)cc1)C(c1ccccc1)c1nc2ccccc2[nH]1 (stereo not given) the results were Ecoli rRNA inh -5, Wnt act -2, esBAF inh 48*, MLL AF4-AF9 inh 1, esBAF Ring1 qPCR 1.1, esBAF Fgf4 qPCR 1.1, esBAF Bmi1 qPCR 1.4, A549 tox SP 1, HepG2 cytotox SP -9 and HEK293 cytotox SP -5.
For Oc1ccc(Cl)cc1C=NN1CCCCCC1 the results were Ecoli rRNA inh 0, MITF act 47, Wnt act 49*, esBAF inh 66*, MLL AF4-AF9 inh 13, esBAF Ring1 qPCR 1.1, esBAF Fgf4 qPCR 1, esBAF Bmi1 qPCR 1.8, A549 tox SP -4, HepG2 cytotox SP 16 and HEK293 cytotox SP -29.
Screening Cc1ccc(NCSc2ccc(Cl)cc2)cc1 returned Ecoli rRNA inh 3, MITF act 50, Wnt act 16, esBAF inh 72*, MLL AF4-AF9 inh 0, esBAF Ring1 qPCR 0.96, esBAF Fgf4 qPCR 1.1, esBAF Bmi1 qPCR 1.5, A549 tox SP -16, HepG2 cytotox SP 42 and HEK293 cytotox SP -2.
Screening CCn1cnc2cc(NCc3ccc(OC)cc3)ccc21 returned MITF act 57, esBAF inh 56*, esBAF Ring1 qPCR 1, esBAF Fgf4 qPCR inconclusive, esBAF Bmi1 qPCR 1.2, A549 tox SP -5, HepG2 cytotox SP -32 and HEK293 cytotox SP -9.
